These results are taken from article PMC8384837, “Expanding the binding specificity for RNA recognition by a PUF domain”.

Assay in all cases: yeast three-hybrid, YBZ-1, SC-Leu-His + 0.5 mM 3-AT, 4 days
Holding throughout (conditions): tags: N-Gal4 AD-HA kept; label: inside an RPR1-promoter hybrid RNA with tandem MS2 sites; ssRNA

Experiment [1] deals with PUM1 PUF domain R1-RWD (Homo sapiens, UniProt Q14671 828-1176, S863R;R864W;Q867D). In short, it runs like this: (§1)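 The interaction score is the log change in variant frequency from input to selection. Scores were computed in log2 with a pseudocount of 1 for absent variants, using Illumina sequencing of PCR-amplified repeat regions. The input came from four days on SC-Leu and the selection from four days on SC-Leu-His + 0.5 mM 3-AT. The cells were strain YBZ-1 (LexA–MS2 coat fusion, HIS3 reporter) co-expressing Pumilio-1 PUF domain libraries and matching RNA elements from a centromeric plasmid.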

In experiment [2] the target is PUM1 PUF domain R1-KRF (Homo sapiens, UniProt Q14671 828-1176, S863K;Q867F). In short, it runs like this: as §1
Experiment [3] concerns the target PUM1 PUF domain R8-RFR (Homo sapiens, UniProt Q14671 828-1176, N1122R;Y1123F;Q1126R). In a few lines:
as §1

Experiment [4] concerns the target PUM1 PUF domain R3-CRM (Homo sapiens, UniProt Q14671 828-1176, Q939M). In short, it runs like this:
as §1

For experiment [5], the target named is PUM1 PUF domain R4-GPH (Homo sapiens, UniProt Q14671 828-1176, N971G;H972P;Q975H). In a few lines:
as §1

Experiment [6] addresses PUM1 PUF domain R3-VFD (Homo sapiens, UniProt Q14671 828-1176, C935V;R936F;Q939D). In short, it runs like this:
as §1

Experiment [7] addresses T1, PUM1 PUF domain R6-NYV (Homo sapiens, UniProt Q14671 828-1176, Q1047V).
T1 sequence: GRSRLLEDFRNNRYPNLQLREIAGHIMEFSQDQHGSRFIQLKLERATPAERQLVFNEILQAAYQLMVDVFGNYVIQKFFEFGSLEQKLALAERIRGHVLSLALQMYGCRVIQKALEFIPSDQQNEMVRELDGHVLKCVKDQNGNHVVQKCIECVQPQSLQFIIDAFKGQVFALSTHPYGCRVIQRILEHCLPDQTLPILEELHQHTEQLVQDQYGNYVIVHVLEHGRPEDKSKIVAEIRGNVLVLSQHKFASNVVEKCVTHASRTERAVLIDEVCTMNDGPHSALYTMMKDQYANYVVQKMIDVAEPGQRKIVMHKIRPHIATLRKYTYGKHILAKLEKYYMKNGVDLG
In short, it runs like this:
as §1

Experiment [8] has as its target PUM1 PUF domain R7-RRL (Homo sapiens, UniProt Q14671 828-1176, S1079R;N1080R;E1083L). In short, it runs like this: as §1
The target in experiment [9] is PUM1 PUF domain R3-YRE (Homo sapiens, UniProt Q14671 828-1176, C935Y;Q939E). In a few lines: as §1
Experiment [10] concerns the target PUM1 PUF domain R3-KPV (Homo sapiens, UniProt Q14671 828-1176, C935K;R936P;Q939V). In short, it runs like this: as §1

Consider “GGCUAGAACUAGUGGAUCCCCCGGCGCCCGGCGGCUCGAGCCCGGGUAAGUGUAAAUGGUCUGCAUGCCGCCGGGCGCCAUGCCUGCAGGUCGACUCUAGAAAACAUG”, for which the binding signal in experiment [1] is 2.32 log2 enrichment (interaction score).
With “GGCUAGAACUAGUGGAUCCCCCGGCGCCCGGCGGCUCGAGCCCGGGUAAGUGUAAAUCGUCUGCAUGCCGCCGGGCGCCAUGCCUGCAGGUCGACUCUAGAAAACAUG”, in experiment [2], the binding signal is 3.25 log2 enrichment (interaction score).
As to “GGCUAGAACUAGUGGAUCCCCCGGCGCCCGGCGGCUCGAGCCCGGGUAAGUGUAAAUAGUCUGCAUGCCGCCGGGCGCCAUGCCUGCAGGUCGACUCUAGAAAACAUG”, the binding signal in experiment [3] was 6.72 log2 enrichment (interaction score); in experiment [4], 3.01 log2 enrichment (interaction score); in [5] it was 4.16 log2 enrichment (interaction score); in experiment [6], 6.45 log2 enrichment (interaction score); in [7] it was 4.01 log2 enrichment (interaction score).
In the case of “GGCUAGAACUAGUGGAUCCCCCGGCGCCCGGCGGCUCGAGCCCGGGUAAGUGUAUAUAGUCUGCAUGCCGCCGGGCGCCAUGCCUGCAGGUCGACUCUAGAAAACAUG”, the binding signal in [5] was 1.26 log2 enrichment (interaction score).
In the case of “GGCUAGAACUAGUGGAUCCCCCGGCGCCCGGCGGCUCGAGCCCGGGUAAGUCUAAAUAGUCUGCAUGCCGCCGGGCGCCAUGCCUGCAGGUCGACUCUAGAAAACAUG”, the binding signal in [8] was 5.23 log2 enrichment (interaction score).
On to “GGCUAGAACUAGUGGAUCCCCCGGCGCCCGGCGGCUCGAGCCCGGGUAAGUGUAAGUAGUCUGCAUGCCGCCGGGCGCCAUGCCUGCAGGUCGACUCUAGAAAACAUG”, for which the binding signal in experiment [4] is 1.46 log2 enrichment (interaction score); in experiment [9], 3.13 log2 enrichment (interaction score).
Regarding “GGCUAGAACUAGUGGAUCCCCCGGCGCCCGGCGGCUCGAGCCCGGGUAAGUGUAACUAGUCUGCAUGCCGCCGGGCGCCAUGCCUGCAGGUCGACUCUAGAAAACAUG”, the binding signal in [6] is 2.56 log2 enrichment (interaction score).
“GGCUAGAACUAGUGGAUCCCCCGGCGCCCGGCGGCUCGAGCCCGGGUAAGUUUAAAUAGUCUGCAUGCCGCCGGGCGCCAUGCCUGCAGGUCGACUCUAGAAAACAUG”: the binding signal in experiment [8] was 6.01 log2 enrichment (interaction score).
For the sequence “GGCUAGAACUAGUGGAUCCCCCGGCGCCCGGCGGCUCGAGCCCGGGUAAGUGUAAUUAGUCUGCAUGCCGCCGGGCGCCAUGCCUGCAGGUCGACUCUAGAAAACAUG”, the figures for the binding signal in [6] and in [10] were 5.14 log2 enrichment (interaction score) and 3.62 log2 enrichment (interaction score), respectively.
In the case of “GGCUAGAACUAGUGGAUCCCCCGGCGCCCGGCGGCUCGAGCCCGGGUAAGCGUAAAUAGUCUGCAUGCCGCCGGGCGCCAUGCCUGCAGGUCGACUCUAGAAAACAUG”, the binding signal in experiment [3] was 6.81 log2 enrichment (interaction score).
